This note sets out measurements from PubChem BioAssay (EPA / NIEHS).

A short description of assay [1]: BSK_MyoF_SRB: Viability Assessment in the BioMAP Diversity Plus: MyoF Assay (AID 2284267).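 Further: total protein by SRB absorbance in parallel cultures as cytotoxicity measure; cells assessed 24 h after compound addition.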 The settings on record: primary human lung fibroblasts. Summed up: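 Confluent human lung fibroblasts were exposed to test chemicals for 24 h. Parallel wells were then fixed in 10% TCA, stained with 0.1% sulforhodamine B and measured at 560 nm. DMSO served as baseline for curve fitting.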

Read-out in assay [2]: Matrix Metallopeptidase 1 (MMP1), MMP1 (gene 4312)
The experiment in a line: BSK_MyoF_MMP1: BioMAP Diversity Plus: MyoF Assay for Matrix Metallopeptidase 1 (MMP1) Biomarker Activity (AID 2284268). The settings on record: primary human lung fibroblasts. In short, it runs like this: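 ELISA readout of MMP1 in primary human lung fibroblast cultures, 24 h post-dosing. Gain of signal versus DMSO vehicle control defines activity. Parallel SRB staining (0.1% after 10% TCA fixation, 560 nm) flags overt cytotoxicity.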

Read-out in assay [3]: TIMP metallopeptidase inhibitor 1 (TIMP1), TIMP1 (gene 7076)
The experiment in a line: BSK_MyoF_TIMP1: BioMAP Diversity Plus: MyoF Assay for TIMP metallopeptidase inhibitor 1 (TIMP1) Biomarker Activity (AID 2284269). The note with it: primary human lung fibroblasts. Here is the method: BSK_MyoF is a cell-based, multiplexed-readout assay that uses lung fibroblasts, […], with measurements taken at 24 hours after chemical dosing in a microplate: 96-well plate.BSK_MyoF_TIMP1 is an assay component measured in the BSK_MyoF assay. It measures TIMP-1 antibody related to regulation of gene expression using ELISA technology.Data from the assay component BSK_MyoF_TIMP1 was analyzed at the endpoint, BSK_MyoF_TIMP1, in the positive analysis fitting direction relative to DMSO as the negative control and baseline of activity. Using a type of binding reporter, gain or loss-of-signal activity can be used to understand protein changes. To generalize the intended target to other relatable targets, this assay endpoint is annotated to the 'protease' intended target family, where the subfamily is 'matrix metalloproteinase'.
(§1) The levels of cell surface (or secreted, indicated by the prefix "s") biomarker endpoints were measured by ELISA. Overt cytotoxicity to cells in confluent adherent cultures (all systems other than the BT system) was assessed by measuring total protein levels using sulforhodamine B (SRB) staining in parallel cultures at the time of biomarker measurements, indicated as SRB endpoints. For proliferation assays for adherent cell types, individual cell types are cultured at sub-confluence and relative cell numbers quantified by SRB staining at time points optimized for each system (48 h: 3C and CASM3C systems; 72 h: BT and HDF3CGF systems; 96 h: SAg system). SRB was performed by staining cells with 0.1% SRB after fixation with 10% TCA and reading wells at 560 nm.Viability and proliferation of PBMC (T cells) was quantified by Alamar Blue reduction for the SAg and BT systems. […] Then, Alamar Blue (20 uL/well) (Invitrogen, Cat DAL1100) was added for 6 h, and the plates were read with a fluorescence microplate reader at 546/580 nm (excitation/emission). […] Plates were read after 6 h.

Read-out in assay [4]: Matrix Metallopeptidase 1 (MMP1), MMP1 (gene 4312)
Briefly: BSK_BF4T_MMP1: BioMAP Diversity Plus: BF4T Assay for Matrix Metallopeptidase 1 (MMP1) Biomarker Activity (AID 2284270). The note with it: primary human bronchial epithelial cells with fibroblasts. Summed up: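 MMP-1 quantified by ELISA in primary human bronchial epithelial/dermal fibroblast co-cultures, 24 hours post-dosing, with DMSO as baseline; parallel sulforhodamine B staining (560 nm) tracks overt cytotoxicity.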

Read-out in assay [5]: Matrix Metallopeptidase 3 (MMP3), MMP3 (gene 4314)
Briefly: BSK_BF4T_MMP3: BioMAP Diversity Plus: BF4T Assay for Matrix Metallopeptidase 3 (MMP3) Biomarker Activity (AID 2284271). The settings on record: primary human bronchial epithelial cells with fibroblasts. Summed up:
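MMP-3 level read by ELISA after 24 h chemical exposure of bronchial epithelial cell/dermal fibroblast co-cultures, fitted upward relative to DMSO. Parallel cultures stained with 0.1% SRB after TCA fixation gauge overt cytotoxicity.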

Read-out in assay [6]: Tissue plasminogen activator (tPA), PLAT (gene 5327)
The experiment in a line: BSK_BF4T_tPA: BioMAP Diversity Plus: BF4T Assay for Tissue plasminogen activator (tPA) Biomarker Activity (AID 2284272). The settings on record: primary human bronchial epithelial cells with fibroblasts. Here is the method: BSK_BF4T is a cell-based, multiplexed-readout assay that uses bronchial epithelial cells and dermal fibroblasts, a human vascular primary cell, with measurements taken at 24 hours after chemical dosing in a microplate: 96-well plate.BSK_BF4T_tPA is an assay component measured in the BSK_BF4T assay. It measures tPA antibody related to regulation of gene expression using ELISA technology.Data from the assay component BSK_BF4T_tPA was analyzed at the endpoint, BSK_BF4T_tPA, in the positive analysis fitting direction relative to DMSO as the negative control and baseline of activity. Using a type of binding reporter, gain or loss-of-signal activity can be used to understand protein changes. To generalize the intended target to other relatable targets, this assay endpoint is annotated to the 'protease' intended target family, where the subfamily is 'serine protease'.
as §1

Read-out in assay [7]: Plasminogen Activator Inhibitor-1 (PAI1), SERPINE1 (gene 5054)
The experiment in a line: BSK_BF4T_PAI1: BioMAP Diversity Plus: BF4T Assay for Plasminogen Activator Inhibitor-1 (PAI1) Biomarker Activity (AID 2284273). The settings on record: primary human bronchial epithelial cells with fibroblasts. In short, it runs like this: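 PAI-1 levels quantified by ELISA 24 h post-dosing in bronchial epithelial cell plus dermal fibroblast cultures. Signal gain referenced to DMSO baseline. Sulforhodamine B total-protein staining of parallel wells checked cytotoxicity.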

A short description of assay [8]: BSK_BF4T_SRB: Viability Assessment in the BioMAP Diversity Plus: BF4T Assay (AID 2284274). The settings on record: primary human bronchial epithelial cells with fibroblasts. In short, it runs like this: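 Cytotoxicity measured as total protein: cells fixed with 10% TCA, stained with 0.1% SRB, read at 560 nm. Bronchial epithelial/dermal fibroblast co-culture, 24 h after dosing, with positive-direction fitting relative to DMSO.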

Read-out in assay [9]: urokinase Plasminogen Activator (uPA), PLAU (gene 5328)
Briefly: BSK_BF4T_uPA: BioMAP Diversity Plus: BF4T Assay for urokinase Plasminogen Activator (uPA) Biomarker Activity (AID 2284275). The settings on record: primary human bronchial epithelial cells with fibroblasts. In short, it runs like this: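 uPA levels measured by ELISA at 24 hours in BF4T cultures (bronchial epithelial cells plus dermal fibroblasts) and compared with DMSO; cytotoxicity tracked in parallel cultures by sulforhodamine B staining.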

Read-out in assay [10]: Matrix Metallopeptidase 9 (MMP9), MMP9 (gene 4318)
Briefly: BSK_BF4T_MMP9: BioMAP Diversity Plus: BF4T Assay for Matrix Metallopeptidase 9 (MMP9) Biomarker Activity (AID 2284276). The settings on record: primary human bronchial epithelial cells with fibroblasts. In short, it runs like this:
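MMP-9 levels were measured by ELISA after 24 h exposure of bronchial epithelial cell/dermal fibroblast co-cultures, with DMSO as baseline. Parallel cultures were stained with 0.1% SRB after TCA fixation, read at 560 nm, to flag overt cytotoxicity.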

Each structure is given as a SMILES string. Where “and” joins values, the source holds several entries; their conditions need not be identical. Equal entries are not always repeated. Some compounds were tested as several samples or in several runs, with calls that do not always agree. Calls of active or inactive are those of the source. How the source made its calls: active means hit-call score of the fitted dose curve at least 0.9, where 1 is the maximum; inactive means score below 0.9.

For the molecule `O=S(=O)(O)C(F)(F)C(F)(F)C(F)(F)C(F)(F)C(F)(F)C(F)(F)C(F)(F)C(F)(F)F`, the result in assay [1], in [2], in assay [3], in [4], in assay [5] and in assay [6] was inactive. The result in [7], in [8], in [9] and in assay [10] was inactive. Besides, the results for the AC50 in assay [5] and in assay [10] were 14.7 µM (active) and 17.1 µM (active), respectively.

As for `ClC1C(Cl)C(Cl)C(Cl)C(Cl)C1Cl` (configuration not stated), the AC50 in assay [1] was 18.6 µM (active) and 726 nM (active); in assay [2], 8.25 µM (active) and 6.92 µM (active) and 292 nM (active). In addition, the result in [1] and in assay [3] was inactive.

For the molecule `O=C(O)C(F)(F)C(F)(F)C(F)(F)C(F)(F)C(F)(F)C(F)(F)C(F)(F)F`, the outcome in assay [1], in assay [2], in [3], in assay [4], in assay [5] and in assay [6] was inactive. Also, the outcome in assay [7], in assay [8], in assay [9] and in assay [10] was inactive. For the same molecule, the AC50 in assay [6] was 30 µM (active) and 1.85 µM (active).
